Source: the supplement of paper PMC10849652
Targets with a hit are over-represented here; the source holds about 7,900 in all. About 0.6% of all pairs of compound and target were hits.

The targets below were run with C1CN(CCC1(CC2=CC=C(C=C2)Cl)N)C3=NC=NC4=C3C=CN4 (assay: log2 fold change, soluble protein after heating vs DMSO (PISA); higher = thermal stabilisation; K562 cells, 10 uM, 30 min; active = over 0.2 and 3.5 SD of the protein, either way, in both replicates (recomputed)).
How it was run: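 K562 cells at 2×10^6 cells/mL were given 10 μM compound for 30 min. Aliquots then went through 3 min of heating across 48°C-58°C, were pooled, and were extracted in PBS with 0.5% NP-40 at 4°C, and the supernatant after 21,000xg for 90 min was quantified by TMTpro 16plex LC-MS/MS with channel sums equalised. Thermal stability relative to control samples, from duplicates, is given as log2 fold change.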

Chain of UniProt P52597 (P52597 whole entry, looked up): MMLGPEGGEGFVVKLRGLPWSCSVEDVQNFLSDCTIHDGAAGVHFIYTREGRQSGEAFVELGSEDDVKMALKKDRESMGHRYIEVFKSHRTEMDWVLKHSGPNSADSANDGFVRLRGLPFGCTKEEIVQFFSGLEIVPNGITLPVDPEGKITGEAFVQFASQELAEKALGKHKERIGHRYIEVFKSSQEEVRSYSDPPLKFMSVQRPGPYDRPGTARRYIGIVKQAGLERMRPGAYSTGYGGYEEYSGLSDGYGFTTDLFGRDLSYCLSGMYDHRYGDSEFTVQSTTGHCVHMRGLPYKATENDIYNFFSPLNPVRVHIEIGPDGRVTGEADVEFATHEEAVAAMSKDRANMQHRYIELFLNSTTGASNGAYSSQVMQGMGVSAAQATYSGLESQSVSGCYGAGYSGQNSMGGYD
Chain of UniProt P31150 (P31150 whole entry, looked up): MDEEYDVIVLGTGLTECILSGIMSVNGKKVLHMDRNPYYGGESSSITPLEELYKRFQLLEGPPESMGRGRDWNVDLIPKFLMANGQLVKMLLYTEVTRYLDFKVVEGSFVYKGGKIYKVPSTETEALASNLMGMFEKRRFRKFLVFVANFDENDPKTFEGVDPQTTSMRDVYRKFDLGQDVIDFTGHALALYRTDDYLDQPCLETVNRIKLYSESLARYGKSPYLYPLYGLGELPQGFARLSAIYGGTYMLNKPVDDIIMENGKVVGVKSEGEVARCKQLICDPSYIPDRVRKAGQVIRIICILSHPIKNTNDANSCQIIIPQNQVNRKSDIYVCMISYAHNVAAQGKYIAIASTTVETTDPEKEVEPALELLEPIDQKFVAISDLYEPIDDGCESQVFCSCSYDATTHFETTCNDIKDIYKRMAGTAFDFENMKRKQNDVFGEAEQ
Chain of UniProt Q9UBN7 (Q9UBN7 whole entry, looked up): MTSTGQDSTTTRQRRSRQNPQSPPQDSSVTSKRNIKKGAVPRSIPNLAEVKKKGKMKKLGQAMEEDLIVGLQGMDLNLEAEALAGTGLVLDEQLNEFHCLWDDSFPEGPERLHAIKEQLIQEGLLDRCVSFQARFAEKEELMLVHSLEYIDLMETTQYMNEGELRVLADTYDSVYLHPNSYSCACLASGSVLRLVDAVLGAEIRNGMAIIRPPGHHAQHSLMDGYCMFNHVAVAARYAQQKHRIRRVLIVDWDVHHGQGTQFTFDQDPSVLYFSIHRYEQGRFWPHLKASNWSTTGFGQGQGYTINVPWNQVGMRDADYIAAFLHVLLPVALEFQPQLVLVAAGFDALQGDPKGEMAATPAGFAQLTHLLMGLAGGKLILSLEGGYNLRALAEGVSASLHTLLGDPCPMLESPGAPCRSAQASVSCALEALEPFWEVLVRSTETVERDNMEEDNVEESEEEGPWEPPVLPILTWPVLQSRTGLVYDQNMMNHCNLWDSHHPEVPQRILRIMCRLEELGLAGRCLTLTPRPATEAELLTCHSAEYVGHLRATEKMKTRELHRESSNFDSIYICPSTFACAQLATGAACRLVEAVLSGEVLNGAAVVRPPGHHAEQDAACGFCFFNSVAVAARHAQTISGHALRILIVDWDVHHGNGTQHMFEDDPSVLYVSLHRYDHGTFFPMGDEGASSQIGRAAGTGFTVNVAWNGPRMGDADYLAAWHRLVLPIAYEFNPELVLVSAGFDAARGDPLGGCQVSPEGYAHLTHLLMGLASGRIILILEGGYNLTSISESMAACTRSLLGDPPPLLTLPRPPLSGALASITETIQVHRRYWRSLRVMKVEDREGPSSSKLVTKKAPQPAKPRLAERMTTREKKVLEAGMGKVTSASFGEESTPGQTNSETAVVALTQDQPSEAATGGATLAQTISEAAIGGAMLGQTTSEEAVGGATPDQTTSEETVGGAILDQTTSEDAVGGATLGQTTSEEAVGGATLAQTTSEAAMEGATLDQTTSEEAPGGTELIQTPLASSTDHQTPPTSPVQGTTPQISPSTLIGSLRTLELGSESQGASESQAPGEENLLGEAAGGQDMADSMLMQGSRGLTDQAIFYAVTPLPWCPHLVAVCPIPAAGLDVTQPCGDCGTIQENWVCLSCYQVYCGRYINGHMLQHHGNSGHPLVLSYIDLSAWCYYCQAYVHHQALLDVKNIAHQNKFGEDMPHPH
Chain of UniProt Q9H0R8 (Q9H0R8 whole entry, looked up): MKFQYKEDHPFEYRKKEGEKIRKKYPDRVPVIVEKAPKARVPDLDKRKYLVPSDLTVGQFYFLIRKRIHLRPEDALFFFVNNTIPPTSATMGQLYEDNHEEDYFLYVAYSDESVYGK
Chain of UniProt O15228 (O15228 whole entry, looked up): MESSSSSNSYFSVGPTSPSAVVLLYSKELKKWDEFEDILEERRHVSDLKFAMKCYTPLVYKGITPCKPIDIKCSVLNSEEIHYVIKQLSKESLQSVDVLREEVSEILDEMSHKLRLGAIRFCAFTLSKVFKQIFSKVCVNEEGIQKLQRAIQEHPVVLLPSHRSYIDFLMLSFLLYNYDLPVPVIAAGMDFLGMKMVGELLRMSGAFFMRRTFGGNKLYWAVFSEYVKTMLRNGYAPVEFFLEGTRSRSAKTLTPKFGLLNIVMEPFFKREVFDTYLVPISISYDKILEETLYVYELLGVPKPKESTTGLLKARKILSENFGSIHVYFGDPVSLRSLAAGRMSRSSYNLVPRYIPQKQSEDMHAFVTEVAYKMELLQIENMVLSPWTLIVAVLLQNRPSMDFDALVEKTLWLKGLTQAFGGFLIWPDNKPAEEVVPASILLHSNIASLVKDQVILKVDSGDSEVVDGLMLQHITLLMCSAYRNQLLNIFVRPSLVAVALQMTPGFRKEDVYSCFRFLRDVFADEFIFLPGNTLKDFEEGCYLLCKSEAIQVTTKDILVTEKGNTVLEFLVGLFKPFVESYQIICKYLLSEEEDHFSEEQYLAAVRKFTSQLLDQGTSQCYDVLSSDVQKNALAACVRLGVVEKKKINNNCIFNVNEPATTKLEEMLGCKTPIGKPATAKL
Chain of UniProt P22087 (P22087 whole entry, looked up): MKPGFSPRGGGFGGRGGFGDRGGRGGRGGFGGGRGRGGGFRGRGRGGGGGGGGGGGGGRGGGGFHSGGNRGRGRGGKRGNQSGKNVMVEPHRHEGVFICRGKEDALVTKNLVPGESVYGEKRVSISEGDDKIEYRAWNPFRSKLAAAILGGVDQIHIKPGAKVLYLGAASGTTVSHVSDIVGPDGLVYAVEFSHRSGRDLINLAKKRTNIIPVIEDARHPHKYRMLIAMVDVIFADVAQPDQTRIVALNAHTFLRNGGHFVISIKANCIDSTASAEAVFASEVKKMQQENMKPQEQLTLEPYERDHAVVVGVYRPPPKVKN
Chain of UniProt Q8N9F7 (Q8N9F7 whole entry, looked up): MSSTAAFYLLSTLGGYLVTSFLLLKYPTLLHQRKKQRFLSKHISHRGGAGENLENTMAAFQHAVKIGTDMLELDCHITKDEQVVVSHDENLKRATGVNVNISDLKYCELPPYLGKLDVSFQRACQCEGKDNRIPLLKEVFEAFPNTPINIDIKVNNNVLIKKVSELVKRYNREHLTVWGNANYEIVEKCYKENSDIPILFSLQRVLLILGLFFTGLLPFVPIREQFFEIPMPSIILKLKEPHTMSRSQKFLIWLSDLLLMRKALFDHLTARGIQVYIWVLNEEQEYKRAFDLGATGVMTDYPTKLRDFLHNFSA
Chain of UniProt P85037 (P85037 whole entry, looked up): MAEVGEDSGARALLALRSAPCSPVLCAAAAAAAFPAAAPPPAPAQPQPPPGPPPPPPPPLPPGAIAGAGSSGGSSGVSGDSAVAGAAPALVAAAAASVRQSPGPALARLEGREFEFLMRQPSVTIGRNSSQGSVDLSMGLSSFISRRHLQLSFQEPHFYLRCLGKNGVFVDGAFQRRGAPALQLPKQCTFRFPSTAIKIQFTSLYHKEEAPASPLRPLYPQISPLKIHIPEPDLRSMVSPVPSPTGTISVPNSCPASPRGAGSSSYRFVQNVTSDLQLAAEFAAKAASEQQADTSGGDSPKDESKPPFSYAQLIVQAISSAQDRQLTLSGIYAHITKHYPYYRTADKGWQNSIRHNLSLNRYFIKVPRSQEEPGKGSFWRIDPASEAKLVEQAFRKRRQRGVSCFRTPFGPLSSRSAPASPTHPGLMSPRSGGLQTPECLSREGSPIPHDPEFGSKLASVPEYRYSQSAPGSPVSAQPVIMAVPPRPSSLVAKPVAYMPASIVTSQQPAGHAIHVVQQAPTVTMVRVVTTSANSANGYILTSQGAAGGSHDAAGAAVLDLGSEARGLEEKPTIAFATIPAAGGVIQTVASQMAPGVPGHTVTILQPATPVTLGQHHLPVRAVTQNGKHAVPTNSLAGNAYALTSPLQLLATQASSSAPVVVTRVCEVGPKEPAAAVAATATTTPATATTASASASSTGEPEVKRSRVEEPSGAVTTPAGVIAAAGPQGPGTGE
Chain of UniProt Q96LB3 (Q96LB3 whole entry, looked up): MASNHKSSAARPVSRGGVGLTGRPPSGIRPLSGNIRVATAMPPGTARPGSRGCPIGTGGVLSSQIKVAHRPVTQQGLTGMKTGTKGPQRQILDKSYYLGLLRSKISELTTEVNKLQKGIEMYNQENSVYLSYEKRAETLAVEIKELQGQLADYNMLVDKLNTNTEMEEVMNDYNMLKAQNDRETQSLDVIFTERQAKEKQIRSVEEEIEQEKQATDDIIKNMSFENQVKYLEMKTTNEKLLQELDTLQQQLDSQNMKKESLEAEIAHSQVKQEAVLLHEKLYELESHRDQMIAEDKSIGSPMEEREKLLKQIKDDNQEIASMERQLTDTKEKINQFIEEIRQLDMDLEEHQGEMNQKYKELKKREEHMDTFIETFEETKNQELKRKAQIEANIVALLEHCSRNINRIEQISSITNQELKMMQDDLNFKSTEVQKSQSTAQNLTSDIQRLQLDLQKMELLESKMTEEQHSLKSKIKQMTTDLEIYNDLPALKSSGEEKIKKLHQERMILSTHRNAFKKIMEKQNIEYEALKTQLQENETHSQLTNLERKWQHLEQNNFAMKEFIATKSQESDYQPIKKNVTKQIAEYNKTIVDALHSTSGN
Chain of UniProt P0C0S5 (P0C0S5 whole entry, looked up): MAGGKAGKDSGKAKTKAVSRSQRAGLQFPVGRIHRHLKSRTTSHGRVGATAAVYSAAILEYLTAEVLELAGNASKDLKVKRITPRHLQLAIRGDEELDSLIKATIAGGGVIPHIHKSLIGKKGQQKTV

log2 fold change, inactive:
GSK3B isoform 2 (UniProt P49841) 0.159, GDI1 (UniProt P31150) 0.008, HMGCR isoform 3 (UniProt P04035) 0, FBL (UniProt P22087) -0.117, HMG20A (UniProt Q9NP66) 0.006, HDAC2 (UniProt Q92769) 0.023, GCLM (UniProt P48507) -0.035, H1FX (UniProt Q92522) -0.101, HMGN1 (UniProt P05114) -0.028, GDPD1 (UniProt Q8N9F7) 0.024, IFT74 (UniProt Q96LB3) 0.337, GLCCI1 (UniProt Q86VQ1) -0.024, GSTP1 (UniProt P09211) 0.057, HNRNPF (UniProt P52597) -0.044, HSPA8 (UniProt E9PK54) -0.158, GNPAT (UniProt O15228) 0.058, GTF2E1 (UniProt P29083) 0.017, H2AFX (UniProt P16104) -0.319, FOXK1 (UniProt P85037) 0.352, GABARAPL1 isoform 2 (UniProt Q9H0R8) 0.016, HOOK3 (UniProt Q86VS8) -0.024, FECH isoform 2 (UniProt P22830) 0.046, HPCAL1 (UniProt P37235) -0.034, GOLPH3 (UniProt Q9H4A6) 0.043, HIST2H2BF isoform 2 (UniProt Q5QNW6) -0.373, HDAC7 isoform 5 (UniProt Q8WUI4) 0.025, HEXA (UniProt P06865) 0.007, HDAC6 (UniProt Q9UBN7) 0.115, IFRD2 isoform 2 (UniProt Q12894) 0.04, GSTT1 (UniProt P30711) -0.028, H2AZ1 (UniProt P0C0S5) 0.037, HSD17B12 (UniProt Q53GQ0) 0.124, GNAS (UniProt Q5JWF2) 0.043, GLA (UniProt P06280) 0.045, GLUL (UniProt P15104) 0.017
